Compound activity deposited in PubChem by several laboratories.
Hits are enriched below; roughly 3.8% of the tested compounds scored in any of these assays.
Mtb FBA inh – Mtb fructose-bisphosphate aldolase inhibition. P9WQA3. purified M. tuberculosis FBA, fluorescence read-out. inhibition, % at 1 µM. 2.3% of 360,000 active; in the data active = inhibition above about 27%;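 note: 0% = vehicle and 100% = reference inhibitor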
Target sequence (P9WQA3 whole entry, looked up): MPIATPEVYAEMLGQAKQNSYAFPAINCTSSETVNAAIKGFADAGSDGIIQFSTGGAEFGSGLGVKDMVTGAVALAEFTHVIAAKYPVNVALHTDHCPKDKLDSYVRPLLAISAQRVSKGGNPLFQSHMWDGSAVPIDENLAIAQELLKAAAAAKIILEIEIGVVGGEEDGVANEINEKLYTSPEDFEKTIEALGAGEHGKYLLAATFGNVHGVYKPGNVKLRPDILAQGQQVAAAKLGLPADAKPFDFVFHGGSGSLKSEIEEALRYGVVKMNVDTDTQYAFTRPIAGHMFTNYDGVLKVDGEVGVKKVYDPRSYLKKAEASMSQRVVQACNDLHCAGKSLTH
PrPC surface inh – reduces human prion protein on the cell surface | inhibition, % at 13.8 µM | 0.43% of 370,000 active | cell surface PrPC, TR-FRET read-out | P04156; in the data active = inhibition above about 24%; note: 0% = median of the test wells and 100% = reference compound wells
Mtb hypoxia inh – inhibitors of hypoxia-regulated fluorescent reporter in Mycobacterium tuberculosis. M. tuberculosis hypoxia-regulated fluorescent reporter, fluorescence. fluorescence inhibition, % (concentration not given with the values). 0.1% of 300,000 active. AID 1159583; in the data active = fluorescence inhibition mostly above about 23%, no sharp cut-off; inactive = mostly below about 17%
GDH-TPI counter – inhibits GDH-TPI coupling enzymes, artifact for Mtb FBA screen; inhibition, % at 4.8 µM; GDH-TPI coupled enzyme counterscreen, NADH absorbance; 1.2% of 360,000 active; in the data active = inhibition above about 30%;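 note: 0% = DMSO wells and 100% = wells lacking the enzyme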
Yp Topo-I inh – blocks Yersinia pestis topoisomerase I activity; Y. pestis Topo-I cleavage product accumulation, plate reader; activity, % at 10 µM; 0.064% of 360,000 active; AID 504884; in the data active = activity above about 50%, passing the limit was not always enough
PrP UTR inh – inhibition of PrP 5' UTR reporter expression; 0.35% of 340,000 active; cell-based PrP 5' UTR mRNA reporter, plate reader; inhibition, % (no concentration beside the values); in the data active = inhibition above about 52%; note: 0 = median of the neutral control wells
* marks the source's active call; other numbers are inactive results; . = no result shown; + = active, no number.

SMILES	Mtb FBA inh	PrPC surface inh	Mtb hypoxia inh	GDH-TPI counter	Yp Topo-I inh	PrP UTR inh
CC(=O)Cc1nsc(NC(=O)c2ccccc2Cl)n1	0	5	-15	1	4	9
COc1ccc(/C=N\NC(=O)c2c(C)nc3ccc(Br)cn23)cc1	0	6	.	43*	-5	38
CC(C)NC(=O)N(C)CC1Oc2ccc(NC(=O)Nc3ccccc3)cc2C(=O)N(C(C)CO)CC1C (stereo unspecified)	.	.	6	.	.	.
COc1ccc(C(=O)NN=Cc2ccc3cccc(O)c3n2)cc1	.	.	-7	.	.	.
CC(N)Cc1cnc[nH]1 (stereo unspecified)	.	.	1	.	.	.
CC(=O)Oc1ccc(/C=C2/Oc3ccccc3C2=O)cc1	2	7	-5	24	6	-33
CC1=CN2C(=N)/C(=C/c3ccco3)C(=O)N=C2S1	-4	-6	16	33*	0	-172
Cc1cccc(-c2ccc(C=Nc3c(C)n(C)n(-c4ccccc4)c3=O)o2)c1	3	3	.	37*	15	-24
CC(C)(C)c1ccc(C=NNC(=O)C[n+]2ccccc2)cc1	.	.	5	.	.	.
Cc1ccc(N=Nc2c(N)nn3c(C)cc(C)nc23)cc1	-7	-15	9	40*	0	-27
CCOC(=O)Cn1c(S(=O)(=O)Cc2ccc(F)cc2)nc(-c2ccccc2)c1-c1ccccc1	-2	5	1	21	52*	-14
Nc1c(C(=O)NC2CCCC2)c2nc3ccccc3nc2n1N=Cc1ccco1	.	.	6	.	.	.
COc1ccc(C(=O)/C=C/Nc2ccc(S(N)(=O)=O)cc2)cc1OC	8	-13	-11	58*	-8	-7
CCN1C(=O)[C@H]2[C@@H](c3ccc(-c4ccc(F)cc4)c(OC)c3)N[C@@](C)(C(=O)OC)[C@H]2C1=O	15	3	.	16	-16	-4
COc1ccc(C2=NCCn3cccc32)c(OC)c1	-1	-7	18	49*	-1	-10
O=C(CC1S/C(=N/N=C/c2c[nH]c3ccccc23)NC1=O)Nc1ccccc1 (stereo unspecified)	-4	-7	.	47*	-13	-41
CC(=O)NC(CC(=O)NC(CCC(=O)O)C(=O)O)C(=O)O (stereo unspecified)	.	.	0	.	.	.
O=C1NC(Cc2ccccc2)c2nc3ccc(F)cc3c(=O)n2-c2cc3ccccc3cc21 (stereo unspecified)	1	2	.	6	66*	.
COc1cc(C(=O)c2nccc3cc(OC)c(OC)cc23)c([N+](=O)[O-])cc1OC	-2	-18	9	38*	11	-3
COc1ccc(OC)c(/C=C2\Oc3cc(OCC(=O)N4CC(O)C[C@H]4C(=O)O)ccc3C2=O)c1 (stereo partly specified)	-6	-34	.	40*	1	-12
CC1CN(C2CCC(C#N)(c3ccc(F)cc3)CC2)CC[C@]1(C(=O)O)c1ccccc1 (stereo partly specified)	.	.	8	.	.	.
COc1ccc(Cc2nnc(NC(=O)c3ccc(OC)c(OC)c3)s2)cc1	2	-1	.	12	6	-17
N#CC1=C(O)CCCn2c1nc1ccccc1c2=O	6	-8	-1	22	-1	-28
O=C(NN=Cc1cccn1-c1ccc(O)cc1)c1cccc2ccccc12	.	.	-2	.	.	.
COc1ccc(C2c3ccc(O)cc3Oc3ncn4nc(-c5ccccn5)nc4c32)cc1 (stereo unspecified)	4	-2	-8	36*	14	.
SMILES	Mtb FBA inh	PrPC surface inh	Mtb hypoxia inh	GDH-TPI counter	Yp Topo-I inh	PrP UTR inh
CN(C)NC(=O)c1cccc(Cl)c1	2	5	16	10	0	.
Cc1[nH]c2ccccc2c1CCCO	.	1	5	.	.	.
Cc1ccccc1C(=O)/C=C1\NC(=O)CS1	-2	-2	12	48*	-3	-6
CC(C)(C)c1cc[n+](-c2[nH]c(=O)sc2C=N/N=C(\[O-])c2ccccc2)cc1	.	.	5	.	.	.
COc1cc(C2OCC3C(c4cc(OC)c(OC5OC(CO)C(O)C(O)C5O)c(OC)c4)OCC23)cc(OC)c1OC1OC(CO)C(O)C(O)C1O (stereo unspecified)	.	.	8	.	.	.
COc1c2ccoc2nc2c(OC)c(OCC(OC(C)=O)C(C)(C)O)ccc12 (stereo unspecified)	130*	-8	.	17	5	-13
C=CCn1c2ccccc2c(=O)c2cc(C#CC[C@@H](C)O)ccc21	+	-6	.	13	6	-25
Cc1cc(-c2ccc(C(=O)O)s2)cnc1N	+	0	9	17	-4	-14
CCN(CC)S(=O)(=O)c1ccc(NC(=S)Nc2ccccc2)cc1	2	0	15	16	4	-2
Cc1cc(=O)oc2c3c(cc(OCC(=O)NCCN4CCOCC4)c12)OC(C)(C)CC3	191*	-2	.	17	3	-43
c1ccc(-c2csc3ncnc(NCCN4CCOCC4)c23)cc1	3	10	7	7	7	-26
O=C(Nc1ccccc1N1CCCCC1)c1cccc(OC(F)F)c1	-1	-1	15	4	57*	0
Cc1cc(C=NNC(=O)c2cccs2)c(C)n1-c1ccc2ncccc2c1	.	.	12	.	.	.
Cc1ccc(SCc2cc(=O)[nH]c(Nc3nc(C)c4ccc(C)cc4n3)n2)cc1	-1	3	-6	3	113*	-7
CCCCOc1ccc(C(=O)N/C(=C/C=C/c2ccccc2)C(=O)O)cc1	-1	-9	9	22	-5	-11
COc1ccc2c(c1)C1C(CO2)C(c2ccccc2)[C@]2(C)C(=O)NC(C)C(=O)N12 (stereo partly specified)	.	.	0	.	.	.
COc1ccc(/C=N/NC(=O)c2ccc(O)cc2O)cc1CSc1ccccn1	-1	5	.	38*	2	-8
CCCC(=O)Nc1ccc2oc(-c3ccncc3)nc2c1	17	-5	5	19	6	-6
CCC(C)C(NC(=O)OC(C)(C)C)c1cn(C(CCCCNC(=O)OC(C)(C)C)C(=O)N2CCN(C(=O)OC(C)(C)C)CC2)nn1 (stereo unspecified)	.	.	-13	.	.	.
COc1ccc(C(=O)c2c(-c3ccc(OC)cc3)oc3ccc(-c4cc(OC)c(OC)c(OC)c4)cc23)cc1	9	16	7	37*	-2	-4
COc1ccc(/C=N/Nc2cc(C)nc(N3CCOCC3)n2)c(OC)c1	-3	3	.	48*	-4	-11
O=C1N=C(N2CCCCC2)S/C1=C\c1ccccc1F	-2	-6	18	45*	-5	3
COc1ccc(Nc2oc(-c3ccccc3)nc2C#N)cc1	3	-2	-3	7	-7	-49
FC(F)(F)c1ccc(CN2CC3C(c4ccc(C(F)(F)F)cc4)C4(c5cccnc5)CC3(C4)C2c2ccccc2)cc1 (stereo unspecified)	.	.	2	.	.	.
Cc1nc2ccccc2c(=O)n1N=Cc1ccc(N(C)C)cc1	.	.	0	.	.	.
Cc1ccc(S(=O)(=O)Nc2ccccc2C(=O)Nc2nc(-c3ccc(F)cc3)cs2)cc1	35*	24	-4	12	-10	-24
Clc1ccc(C2=NN(c3ccccc3)C(c3ccco3)C2)cc1 (stereo unspecified)	161*	-5	0	9	-7	-11
Cc1c(CC(=O)O)c(=O)oc2c(C)c(OCc3ccccc3)ccc12	14	-3	5	10	5	-22
